PubChem BioAssay (NCATS)
Results filed as inconclusive are left out. Where a call stands in place of a potency, no number is given. Calls of active or inactive are those of the source. Unless noted, calls follow the shape of the dose curve; as a rule, active = well fitted curve in the direction sought with a large enough effect; inconclusive = small, poorly fitted or top-dose-only effect, or another doubt; inactive = no such curve, though single readings can be large; an effect the other way counts as inactive or inconclusive.

Key:
[1] = Cytometric Cell-Based qHTS for Inhibitors of the mTORC1 Signaling Pathway in MEF (Tsc2-/-, p53-/-) Cells (AID 2660);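 also: Tsc2 and p53 null MEFs carrying empty vector with compound for 24 h; percent of cells above a phospho-rpS6 to PI ratio cutoff in each well; series mostly up to about 38 µM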
Summary of the method: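 Cells are plated, treated with compound for 24 hrs at 37 degree Celsius, then fixed, blocked and immunostained for phospho-rpS6 Ser235/236. Propidium iodide counterstain follows. Per-well % positive cells is derived from the PI-normalized phospho-S6 signal.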

[2] = High Content Imaging Cell-Based qHTS for Inhibitors of the mTORC1 Signaling Pathway in MEF (Tsc2-/-, p53-/-) Cells (AID 2666);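 also: percent of cells scored positive for phospho-rpS6 Ser235/236 immunostaining by imaging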
Summary of the method: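 MEF Tsc2-/- p53-/- (empty vector), DMEM/10% FBS; cpd 24 h 37 °C; PFA fix, Alexa-488 p-rpS6 S235/236 Ab, Hoechst; imaged; rapamycin-defined inhibition; % positive cells/well.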

[3] = High Content Imaging Cell-Based qHTS for Inhibitors of the mTORC1 Signaling Pathway in MEF Cells (AID 2667);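 also: Tsc2-/- p53-/- MEFs stably re-expressing wild-type Tsc2 exposed 24 h; series mostly up to about 38 µM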
Summary of the method: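 Read-out is the share of phospho-rpS6-positive cells per well, from Hoechst-normalized Alexa-488 Ser235/236 staining imaged on IN Cell. Cells: WT Tsc2-expressing Tsc2-/-, p53-/- MEFs exposed to compound for 24 hrs.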

[4] = Cytometry Cell-Based qHTS for Inhibitors of the mTORC1 Signaling Pathway in MEF cells (AID 2668);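 also: Tsc2-/- p53-/- mouse embryonic fibroblasts stably re-expressing wild-type Tsc2; percent cells positive for phospho-rpS6 Ser235/236 relative to propidium iodide stain; series mostly up to about 38 µM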
Summary of the method: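 Tsc2-/-, p53-/- MEFs re-expressing WT Tsc2; cpd 24 hrs, 37 degree Celsius; PFA fix, Alexa-488 p-rpS6 (Ser235/236) Ab 2 hrs RT, PI counterstain; Acumen 488nm scan; p-S6/PI ratio → % positive cells; PI count = viability.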

[5] = Validation screen for small molecules that induce DNA re-replication in MCF 10A normal breast cells (AID 463097); also: nearly all actives have a fitted effect of over 60% in size
Summary of the method: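 Image-based qHTS: normal breast cells are incubated with compound for 48 hr, stained with Hoechst, and scanned for total nuclear fluorescence. Compounds raising the fraction of nuclei with elevated DNA content count as re-replication inducers.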

[6] = biological target: Ubiquitin carboxyl-terminal hydrolase 2 (Homo sapiens) (UniProt O75604); test: qHTS Validation Assay for Inhibitors of Ubiquitin-specific Protease USP2a Using CHOP2 as the Reporter (AID 463106)
Summary of the method: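 Fluorescence read-out at Ex 485nm/Em 531nm after 60min RT, following addition of 25nM Ub-CHOP2 plus 25nM reporter substrate to USP2 core (10nM) pretreated 30min with compound. Data normalized to NEM full inhibition; concentration-response curves fitted.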

[7] = biological target: DNA polymerase III PolC-type (Bacillus subtilis (strain 168)) (UniProt P13267); test: qHTS Validation Assay for the Inhibitors of DNA Replication in Gram-Positive Bacteria (AID 485295);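 also: reconstituted holoenzyme with PolC plus beta clamp SSB and primase; PicoGreen fluorescence of double-stranded DNA made on primed circular M13 template; series mostly up to about 57 µM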
Summary of the method: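 First, compound is mixed with the reconstituted replication complex and held at room temperature. Next, circular single-stranded M13Gori with nucleotides starts synthesis. Finally, PicoGreen in EDTA halts the reaction and stains double-stranded product for fluorescence reading.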

[8] = biological target: Tumor susceptibility gene 101 protein (Homo sapiens) (UniProt Q99816); test: qHTS Validation Assay for Iinhibitors of HIV-1 Budding by Blocking the Interaction of PTAP/TSG101 (AID 485342; calls by dose curve)
Summary of the method: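 Binding of a FITC-tagged PTAP-motif peptide (50 nM) to the Tsg101 binding domain (10 uM) is monitored by fluorescence polarization. Compounds are pin-delivered before peptide addition, and incubation runs 20 min at room temperature.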

[9] = biological target: Beta-2 adrenergic receptor (Homo sapiens) (UniProt P07550); test: qHTS validation assay of beta-arrestin-biased ligands of beta2-adrenergic receptor (AID 485366)
Summary of the method: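 Compound series up to 46 microM applied to beta2-AR/beta-arrestin Tango cells, 18 hr, 37 degrees C, 5% CO2. Read-out: tTA-driven luciferase luminescence, converted to %Activity; concentration-response curves assigned curve classes.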

[10] = biological target: ATP-dependent 6-phosphofructokinase (Trypanosoma brucei brucei) (UniProt O15648); test: qHTS Validation Assay to Find Inhibitors of T. brucei phosphofructokinase (AID 485368)
Summary of the method: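 qHTS format, up to 57 uM. PFK 1.25 nM; F6P 0.5 mM; ATP 0.1 mM; 5 mM MgCl2, 0.01% Tween20, 0.1% BSA; 0.1 M TEA pH 8.0; 45 min RT; ADP-Glo readout; no-enzyme control = full inhibition.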

[11] = Quantitative high throughput screen for delayed death inhibitors of the malarial parasite plastid, 48 hour incubation (AID 488752); also: nearly all actives have a fitted effect of over 65% in size
Summary of the method: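 First, compound was pinned into RPMI 1640 medium containing 0.5% Albumax. Next, reporter-parasite-infected erythrocytes were added to 2% hematocrit and 0.1% parasitemia. After 48 h at 37 C under 5% CO2, luciferase detection reagent was added and luminescence read.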

[12] = biological target: Thioredoxin reductase 1, cytoplasmic (Rattus norvegicus) (UniProt O89049); test: qHTS Assay for Substrates of Mammalian Selenoprotein Thioredoxin Reductase 1 (TrxR1) (AID 488772);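 also: series mostly up to about 57 µM; a drop in NADPH fluorescence below the no-compound background marks a TrxR1 substrate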
Summary of the method: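 In this dual-purpose format, potential substrates are identified from the first fluorescence read after selenite addition, not from the 8-minute delta. Rat enzyme is preincubated with NADPH and then with compound at ~22 deg C.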

[13] = biological target: Thioredoxin reductase 1, cytoplasmic (Rattus norvegicus) (UniProt O89049); test: qHTS Assay for Inhibitors of Mammalian Selenoprotein Thioredoxin Reductase 1 (TrxR1) (AID 488773); details: Potency: inhibition;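 also: drop in NADPH fluorescence over an 8 min run after selenite addition; series mostly up to about 57 µM; nearly all actives have a fitted effect of over 40% in size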
Summary of the method: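 Inhibition is scored from the loss of NADPH fluorescence between first and last reads of an 8-min kinetic run. Selenite (400 uM) was the substrate, added after 15 min compound preincubation at room temperature.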

[14] = biological target: Flap endonuclease 1 (Homo sapiens) (UniProt P39748); test: qHTS Validation Assay for the Inhibitors of Human Flap endonuclease 1 (FEN1) (AID 488816)
Summary of the method: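 Enzyme reagent 10 nM; cpds pinned; 15 min RT preinc.; substrate 50 nM final; reads t=0 and 15 min; no-enzyme buffer wells as neg. control; normalized data, 4-parameter Hill fit.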

[15] = biological target: M-phase phosphoprotein 8 (Homo sapiens) (UniProt Q99549); test: qHTS Validation Assay for Inhibitors for MPP8 Chromodomain Interactions with Methylated Histone Tails (AID 488949);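 also: 50 nM MPP8 with 50 nM peptide preformed then compounds added for 30 min; AlphaScreen signal from MPP8 chromodomain bound to biotinylated H3K9me3 peptide; top concentration of the series differs between compounds; nearly all actives have a fitted effect of over 55% in size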
Summary of the method: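 50 nM MPP8 + 50 nM b-H3K9me3 peptide, PBS pH 7.4/0.01% Tween-20, 30 min RT; + cpd 30 min RT; + AlphaScreen donor/Ni-chelate acceptor beads 10 ug/mL final, 30 min dark; luminescence read.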

[16] = biological target: Chromobox protein homolog 1 (Homo sapiens) (UniProt P83916); test: qHTS Validation Assay for Inhibitors of HP1-beta Chromodomain Interactions with Methylated Histone Tails (AID 488953); also: nearly all actives have a fitted effect of over 50% in size; also: potency is read from the fitted curve at half-maximal effect
Summary of the method: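 Disruption of preformed HP1-beta:H3K9me3 peptide complexes (both 50 nM, PBS pH 7.4 with 0.01% Tween-20) is measured by AlphaScreen after 30 min compound exposure at room temperature, using streptavidin donor and nickel chelate acceptor beads at 10 ug/mL final.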

[17] = Quantitative high throughput screen for delayed death inhibitors of the malarial parasite plastid, 96 hour incubation (AID 488745);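 also: luciferase-expressing P. falciparum in erythrocytes at 2% hematocrit and 0.1% parasitemia; series mostly up to about 29 µM; nearly all actives have a fitted effect of over 70% in size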
Summary of the method: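 Readout is firefly luciferase luminescence from an integrated reporter in P. falciparum; lower signal marks inhibited growth. Cultures at 2% hematocrit and 0.1% parasitemia were treated with compound across two generations (96 h, 37 C, 5% CO2).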

[18] = biological target: Methanococcus maripaludis chaperonin (MmCpn) (UniProt Q6LX38); test: High-Throughput Screening for Modulators of Cytosolic Chaperonin Activity: MmCpn Primary Screen (AID 488978);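 also: 50 nM MmCpn enzyme hydrolysing 30 µM ATP at 37 °C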
Summary of the method: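 Steps: chaperonin 50 nM final; add compound, 5 min RT; start with ATP, 30 uM final; hold 10 min at 37C; add ADP Transcreener HTRF reagent, 5 min; read ex 320, em 590 and 665 nm.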

[19] = qHTS Validation Assay to Find Inhibitors of Chronic Active B-Cell Receptor Signaling (AID 485345; active = well fitted curve in the direction sought with a large enough effect in the main read-out, with a control signal flat, not every such curve was filed as active)
Summary of the method: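 TMD8 ABC-DLBCL cells stably carrying doxycycline-inducible IkappaBalpha–green luciferase fusion plus unfused red luciferase; compounds 46 uM to 3 nM, 4 h at 37C with doxycycline. Corrected green/red luminescence ratio normalized to 10 uM MG-132 and basal cell wells; curves fitted.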

Chain of ATP-dependent 6-phosphofructokinase (Trypanosoma brucei brucei) (O15648 whole entry, looked up): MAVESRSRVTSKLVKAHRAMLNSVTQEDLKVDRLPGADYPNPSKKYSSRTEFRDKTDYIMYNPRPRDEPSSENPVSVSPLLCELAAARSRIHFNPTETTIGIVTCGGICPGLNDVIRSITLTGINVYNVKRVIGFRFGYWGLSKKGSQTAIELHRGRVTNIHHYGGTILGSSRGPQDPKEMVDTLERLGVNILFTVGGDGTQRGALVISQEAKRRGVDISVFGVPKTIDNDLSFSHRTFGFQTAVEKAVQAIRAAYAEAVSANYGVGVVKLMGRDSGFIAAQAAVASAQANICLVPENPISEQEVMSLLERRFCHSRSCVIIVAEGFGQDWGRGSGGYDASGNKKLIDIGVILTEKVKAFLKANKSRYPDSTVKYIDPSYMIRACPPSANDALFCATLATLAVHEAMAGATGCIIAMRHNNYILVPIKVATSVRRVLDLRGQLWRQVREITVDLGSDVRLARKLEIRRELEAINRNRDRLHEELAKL
Chain of Chromobox protein homolog 1 (Homo sapiens) (P83916 whole entry, looked up): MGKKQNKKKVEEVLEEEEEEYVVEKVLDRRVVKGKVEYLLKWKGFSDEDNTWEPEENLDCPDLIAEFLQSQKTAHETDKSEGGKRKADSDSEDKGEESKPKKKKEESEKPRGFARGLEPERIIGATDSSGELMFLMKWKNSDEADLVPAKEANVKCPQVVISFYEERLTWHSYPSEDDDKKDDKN
Chain of Methanococcus maripaludis chaperonin (MmCpn) (Q6LX38 1-543): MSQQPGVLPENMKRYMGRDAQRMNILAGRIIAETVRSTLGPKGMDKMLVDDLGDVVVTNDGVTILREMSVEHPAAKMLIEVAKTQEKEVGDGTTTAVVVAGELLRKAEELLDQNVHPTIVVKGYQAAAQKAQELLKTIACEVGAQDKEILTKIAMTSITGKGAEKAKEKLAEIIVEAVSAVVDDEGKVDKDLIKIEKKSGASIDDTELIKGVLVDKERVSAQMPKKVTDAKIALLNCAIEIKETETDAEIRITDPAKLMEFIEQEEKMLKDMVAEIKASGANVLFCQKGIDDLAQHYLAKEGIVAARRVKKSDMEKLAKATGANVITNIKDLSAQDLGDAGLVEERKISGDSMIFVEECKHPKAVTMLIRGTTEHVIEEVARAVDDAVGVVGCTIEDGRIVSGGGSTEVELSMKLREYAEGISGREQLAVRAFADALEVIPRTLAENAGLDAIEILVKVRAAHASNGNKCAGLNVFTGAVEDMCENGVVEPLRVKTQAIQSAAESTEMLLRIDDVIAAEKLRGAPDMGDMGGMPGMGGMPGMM
Chain of DNA polymerase III PolC-type (Bacillus subtilis (strain 168)) (P13267 whole entry, looked up): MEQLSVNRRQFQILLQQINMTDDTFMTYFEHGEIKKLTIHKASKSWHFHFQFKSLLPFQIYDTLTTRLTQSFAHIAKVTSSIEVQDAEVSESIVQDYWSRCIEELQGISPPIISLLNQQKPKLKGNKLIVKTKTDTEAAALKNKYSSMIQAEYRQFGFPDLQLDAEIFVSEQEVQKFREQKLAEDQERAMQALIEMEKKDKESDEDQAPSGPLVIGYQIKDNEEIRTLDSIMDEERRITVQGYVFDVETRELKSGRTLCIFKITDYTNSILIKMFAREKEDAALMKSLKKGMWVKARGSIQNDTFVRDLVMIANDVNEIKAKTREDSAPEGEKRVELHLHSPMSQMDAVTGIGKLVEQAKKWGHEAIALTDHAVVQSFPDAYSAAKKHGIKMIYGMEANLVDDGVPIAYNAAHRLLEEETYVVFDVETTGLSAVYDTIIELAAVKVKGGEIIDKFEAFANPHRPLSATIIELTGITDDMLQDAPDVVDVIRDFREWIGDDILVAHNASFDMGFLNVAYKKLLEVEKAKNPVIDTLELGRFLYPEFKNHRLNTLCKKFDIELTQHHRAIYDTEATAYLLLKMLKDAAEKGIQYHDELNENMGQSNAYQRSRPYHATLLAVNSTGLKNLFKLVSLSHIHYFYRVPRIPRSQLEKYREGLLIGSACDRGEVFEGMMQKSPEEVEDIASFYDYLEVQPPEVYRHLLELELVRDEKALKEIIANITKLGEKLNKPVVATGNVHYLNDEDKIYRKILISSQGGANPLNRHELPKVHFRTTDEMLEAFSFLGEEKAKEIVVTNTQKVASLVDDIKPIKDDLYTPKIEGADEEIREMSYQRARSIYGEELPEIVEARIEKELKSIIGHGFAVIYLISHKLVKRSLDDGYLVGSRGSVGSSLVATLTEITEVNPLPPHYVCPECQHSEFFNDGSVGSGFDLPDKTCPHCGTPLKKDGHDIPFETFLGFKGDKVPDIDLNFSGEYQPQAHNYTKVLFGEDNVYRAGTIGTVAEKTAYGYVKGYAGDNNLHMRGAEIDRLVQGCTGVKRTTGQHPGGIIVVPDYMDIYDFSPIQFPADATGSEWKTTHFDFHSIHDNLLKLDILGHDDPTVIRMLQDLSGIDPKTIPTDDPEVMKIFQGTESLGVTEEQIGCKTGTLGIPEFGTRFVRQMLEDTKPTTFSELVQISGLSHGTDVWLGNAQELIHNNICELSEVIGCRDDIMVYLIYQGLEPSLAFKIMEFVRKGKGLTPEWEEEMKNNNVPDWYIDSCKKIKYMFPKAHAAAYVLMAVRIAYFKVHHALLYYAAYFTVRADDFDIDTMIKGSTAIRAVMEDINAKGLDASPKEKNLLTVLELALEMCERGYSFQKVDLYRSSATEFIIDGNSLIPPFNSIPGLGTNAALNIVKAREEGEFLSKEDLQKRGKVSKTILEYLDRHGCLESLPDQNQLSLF
Chain of Flap endonuclease 1 (Homo sapiens) (P39748 whole entry, looked up): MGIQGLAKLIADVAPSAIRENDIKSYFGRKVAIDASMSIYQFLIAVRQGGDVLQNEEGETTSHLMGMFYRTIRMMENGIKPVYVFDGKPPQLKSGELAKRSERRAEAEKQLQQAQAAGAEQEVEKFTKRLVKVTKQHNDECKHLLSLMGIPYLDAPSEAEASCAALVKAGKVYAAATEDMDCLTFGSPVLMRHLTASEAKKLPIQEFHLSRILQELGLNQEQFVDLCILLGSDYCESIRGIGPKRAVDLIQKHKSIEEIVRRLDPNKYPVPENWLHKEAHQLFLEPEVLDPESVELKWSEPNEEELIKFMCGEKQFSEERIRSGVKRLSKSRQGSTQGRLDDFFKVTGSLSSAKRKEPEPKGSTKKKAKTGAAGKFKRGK
Chain of Tumor susceptibility gene 101 protein (Homo sapiens) (Q99816 whole entry, looked up, the tested form may be a part): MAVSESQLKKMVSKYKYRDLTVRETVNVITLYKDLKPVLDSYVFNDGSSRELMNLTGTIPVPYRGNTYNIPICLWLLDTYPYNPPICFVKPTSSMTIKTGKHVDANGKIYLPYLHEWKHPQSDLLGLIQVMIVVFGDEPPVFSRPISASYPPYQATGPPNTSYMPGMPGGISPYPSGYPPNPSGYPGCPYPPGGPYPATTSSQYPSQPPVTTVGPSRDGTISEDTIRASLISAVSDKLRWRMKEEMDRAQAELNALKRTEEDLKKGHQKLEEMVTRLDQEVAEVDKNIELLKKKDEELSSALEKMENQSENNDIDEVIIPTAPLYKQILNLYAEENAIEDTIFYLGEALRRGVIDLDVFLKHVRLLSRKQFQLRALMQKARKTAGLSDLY
Chain of M-phase phosphoprotein 8 (Homo sapiens) (Q99549 whole entry, looked up): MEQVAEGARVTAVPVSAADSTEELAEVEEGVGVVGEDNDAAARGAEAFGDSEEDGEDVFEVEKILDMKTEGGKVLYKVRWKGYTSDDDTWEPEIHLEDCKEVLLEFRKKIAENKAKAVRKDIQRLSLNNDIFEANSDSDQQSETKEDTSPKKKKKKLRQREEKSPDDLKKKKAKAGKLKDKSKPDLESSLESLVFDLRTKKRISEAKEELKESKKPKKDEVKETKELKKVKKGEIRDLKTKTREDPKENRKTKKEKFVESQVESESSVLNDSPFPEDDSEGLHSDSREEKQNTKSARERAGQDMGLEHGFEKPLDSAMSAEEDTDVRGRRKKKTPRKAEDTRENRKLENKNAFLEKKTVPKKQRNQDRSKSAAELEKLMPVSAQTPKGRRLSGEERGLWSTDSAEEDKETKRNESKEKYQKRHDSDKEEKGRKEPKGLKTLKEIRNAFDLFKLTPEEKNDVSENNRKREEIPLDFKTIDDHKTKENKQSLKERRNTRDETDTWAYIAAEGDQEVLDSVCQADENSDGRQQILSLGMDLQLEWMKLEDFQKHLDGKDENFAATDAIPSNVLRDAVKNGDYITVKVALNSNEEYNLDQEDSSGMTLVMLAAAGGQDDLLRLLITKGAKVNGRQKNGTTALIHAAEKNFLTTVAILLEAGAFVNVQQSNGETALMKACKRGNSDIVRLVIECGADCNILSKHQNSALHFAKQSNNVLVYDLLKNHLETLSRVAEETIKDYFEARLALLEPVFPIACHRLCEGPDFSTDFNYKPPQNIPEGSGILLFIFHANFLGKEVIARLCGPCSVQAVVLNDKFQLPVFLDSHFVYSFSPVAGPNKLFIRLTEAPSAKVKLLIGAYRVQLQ
Chain of Thioredoxin reductase 1, cytoplasmic (Rattus norvegicus) (O89049 whole entry, looked up): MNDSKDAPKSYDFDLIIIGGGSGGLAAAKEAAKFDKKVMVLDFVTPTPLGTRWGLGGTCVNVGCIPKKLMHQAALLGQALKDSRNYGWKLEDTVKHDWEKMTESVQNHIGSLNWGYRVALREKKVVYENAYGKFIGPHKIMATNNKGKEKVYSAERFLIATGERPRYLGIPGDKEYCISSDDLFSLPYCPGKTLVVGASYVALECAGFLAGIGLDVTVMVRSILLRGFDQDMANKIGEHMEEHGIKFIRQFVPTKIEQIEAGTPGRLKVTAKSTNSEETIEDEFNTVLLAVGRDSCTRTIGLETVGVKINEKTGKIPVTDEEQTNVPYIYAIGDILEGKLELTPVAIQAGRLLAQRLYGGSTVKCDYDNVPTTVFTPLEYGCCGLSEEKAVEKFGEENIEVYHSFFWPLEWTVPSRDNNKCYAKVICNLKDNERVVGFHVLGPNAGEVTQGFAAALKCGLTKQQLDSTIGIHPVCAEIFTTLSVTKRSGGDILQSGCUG

| SMILES | outcome [1] | Potency [2] | Potency [3] | Potency [4] | Potency [5] | Potency [6] | Potency [7] | outcome [8] | outcome [9] | Potency [10] | Potency [11] | outcome [12] | Potency [13] | Potency [14] | Potency [15] | Potency [16] | Potency [17] | outcome [18] | outcome [19] |
| --- | --- | --- | --- | --- | --- | --- | --- | --- | --- | --- | --- | --- | --- | --- | --- | --- | --- | --- | --- |
| O=c1[nH]c2ccccc2c2ccccc12 | inactive | inactive | inactive | inactive | inactive | inactive | inactive | inactive | inactive | inactive | inactive | inactive | inactive | inactive | inactive | inactive |  |  |  |
| CC(C)Cn1c(=O)n(C)c(=O)c2[nH]cnc21 | inactive | inactive | inactive | inactive | inactive | inactive | inactive | inactive | inactive | inactive | inactive | inactive | inactive | inactive | inactive | inactive | inactive | inactive |  |
| C[C@@]1(C2CCCC2)Cc2cc(OCC(=O)O)c(Cl)c(Cl)c2C1=O | inactive | inactive | inactive | inactive | inactive | inactive | inactive | inactive | inactive |  | inactive | inactive | inactive | inactive | inactive | inactive |  | inactive | inactive |
| c1ccc(C2CN3CCSC3=N2)cc1 (stereo not drawn) | inactive | inactive | inactive | inactive | inactive | inactive | inactive | inactive | inactive |  |  | inactive | inactive | inactive | inactive |  | inactive | inactive | inactive |
| CCCc1c(OCCCOc2ccc(OCC(=O)O)cc2)ccc(C(C)=O)c1O | inactive | inactive | inactive | inactive | inactive | inactive | inactive | inactive | inactive | inactive |  | inactive | inactive |  | inactive | inactive | inactive | inactive |  |
| CCCCOc1cc(CC2CNC(=O)N2)ccc1OC (stereo not drawn) | inactive | inactive | inactive | inactive | inactive | inactive | inactive | inactive | inactive | inactive | inactive | inactive | inactive | inactive | inactive | inactive |  | inactive |  |
| Cc1nc(N=Nc2ccc(C(=O)O)cc2)c(COP(=O)(O)O)c(C=O)c1O | inactive | inactive | inactive | inactive | inactive | inactive | inactive | inactive | inactive |  | inactive | inactive |  |  | inactive | 50.1 µM (active) | inactive | inactive | inactive |
| NCC(O)(CS(=O)(=O)O)c1ccc(Cl)cc1 (stereo not drawn) | inactive | inactive | inactive | inactive | inactive | inactive | inactive | inactive |  | inactive | inactive | inactive | inactive | inactive | inactive |  |  | inactive | inactive |
| Cc1ccc2c(c1)C(N1CCN(C)CC1)=Nc1cccnc1N2 | inactive | inactive | inactive | inactive | inactive | inactive | inactive | inactive | inactive | inactive | inactive | inactive | inactive | inactive | inactive |  | inactive | inactive |  |
| COc1cc(CC(=O)O)ccc1O | inactive | inactive | inactive | inactive | inactive | inactive | inactive | inactive | inactive |  | inactive |  |  | inactive | inactive | 0.006 µM (active) | inactive | inactive | inactive |
| [Li+] | inactive | inactive | inactive | inactive | inactive | inactive | inactive | inactive | inactive |  | inactive | inactive | inactive |  | inactive | inactive | inactive | inactive | inactive |
| O=C(O)CCC(=O)N1CCCC1C(=O)O (stereo not drawn) | inactive | inactive | inactive | inactive | inactive | inactive | inactive | inactive | inactive | inactive |  | inactive | inactive | inactive | inactive | inactive | inactive | inactive |  |
| CC(N)=NCCCC[C@@H](N)C(=O)O | inactive | inactive | inactive | inactive | inactive | inactive | inactive | inactive |  | inactive |  | inactive | inactive | inactive | inactive | inactive | inactive | inactive | inactive |
| NC(=O)CC[C@H](N)C(=O)O | inactive | inactive | inactive | inactive | inactive | inactive | inactive | inactive | inactive |  | inactive | inactive |  | inactive | inactive | inactive |  | inactive | inactive |
| NC1(C(=O)O)CC1 | inactive | inactive | inactive | inactive | inactive | inactive | inactive | inactive |  |  | inactive | inactive |  | inactive | inactive | inactive | inactive | inactive | inactive |
| O=C(O)C1=CCNCC1 | inactive | inactive | inactive | inactive | inactive | inactive | inactive | inactive | inactive |  | inactive | inactive |  | inactive | inactive | inactive | inactive | inactive | inactive |
| N=C(N)c1ccccc1 | inactive | inactive | inactive | inactive | inactive | inactive | inactive | inactive | inactive | inactive | inactive | inactive | inactive | inactive | inactive | inactive | inactive | inactive |  |
